CendR NRP1 mod – modulators of CendR peptide binding to NRP-1, primary screen, biochemical, fluorescence polarization, uHTS; Neuropilin-1 (Homo sapiens), O14786; FAM-RPARPAR peptide binding to NRP-1; inhibition, % at 25 µM; hit rate 0.85% among 360,000;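 active means inhibition or corrected inhibition above about 18%, plus a signal ratio from 0.5 to 1.5, limit read from the data, passing the limit was not always enough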
Target sequence (O14786 whole entry, looked up): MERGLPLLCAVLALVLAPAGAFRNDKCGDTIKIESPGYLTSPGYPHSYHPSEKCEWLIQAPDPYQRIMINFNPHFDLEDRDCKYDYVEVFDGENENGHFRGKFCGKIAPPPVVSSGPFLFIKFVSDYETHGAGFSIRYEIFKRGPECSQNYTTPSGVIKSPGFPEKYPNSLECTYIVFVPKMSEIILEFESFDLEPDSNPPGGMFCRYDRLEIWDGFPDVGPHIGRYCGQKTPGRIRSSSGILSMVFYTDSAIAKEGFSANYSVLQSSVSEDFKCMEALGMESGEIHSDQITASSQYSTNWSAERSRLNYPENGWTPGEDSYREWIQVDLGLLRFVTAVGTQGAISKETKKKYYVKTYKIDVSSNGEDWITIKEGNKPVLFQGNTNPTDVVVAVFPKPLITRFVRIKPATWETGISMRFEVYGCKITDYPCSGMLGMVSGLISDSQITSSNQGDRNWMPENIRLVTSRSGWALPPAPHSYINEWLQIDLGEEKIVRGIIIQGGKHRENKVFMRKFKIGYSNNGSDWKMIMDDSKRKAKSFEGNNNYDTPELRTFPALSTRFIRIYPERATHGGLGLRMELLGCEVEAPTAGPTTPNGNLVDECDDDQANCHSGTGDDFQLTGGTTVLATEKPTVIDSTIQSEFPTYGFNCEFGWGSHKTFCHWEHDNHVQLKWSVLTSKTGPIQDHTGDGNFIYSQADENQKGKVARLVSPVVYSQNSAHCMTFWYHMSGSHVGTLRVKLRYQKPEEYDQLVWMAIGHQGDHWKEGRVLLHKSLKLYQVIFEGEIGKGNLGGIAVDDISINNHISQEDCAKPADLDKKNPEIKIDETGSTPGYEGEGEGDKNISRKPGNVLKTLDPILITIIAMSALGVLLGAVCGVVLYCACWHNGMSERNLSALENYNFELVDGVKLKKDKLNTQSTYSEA
MEKK2wt PB1 HTS – modulators of MEK5 binding to wildtype MEKK2, primary screen, biochemical, multiplex bead flow cytometry, Alexa488-MEK5; Alexa488-MEK5 binding to MEKK2 WT; actives lie on both sides; binding response (% of control), % at 10 µM; Mitogen-activated protein kinase kinase kinase 2 (Homo sapiens), Q9Y2U5; hit rate 1.1% among 290,000; in the data active means binding response below about 67% or above about 130%
MEKK2 mut-MEK5 – MEK5 binding signal on mutant MEKK2 PB1, primary screen, biochemical, multiplex bead flow cytometry, Alexa488-MEK5; percent response, % at 10 µM; Alexa488-MEK5 binding to MEKK2 mutant; hit rate 0.35% among 290,000; in the data active means percent response above about 24%, passing the limit was not always enough
MEKK3 PB1 HTS – modulators of MEKK3-MEK5 PB1 binding, primary screen, biochemical, wildtype MEKK3, multiplex bead flow cytometry, Alexa488-MEK5; binding response (% of control), % at 10 µM; AID 1529, 2009; bead-based flow cytometry, Alexa488-MEK5 binding to MEKK3; actives lie on both sides; 0 = blocked by unlabeled MEK5, 100 = vehicle; hit rate 1.4% among 290,000; Mitogen-activated protein kinase kinase kinase 3 (Homo sapiens), Q99759;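 active means binding response more than 3 SD above or below the average of its plate-row segment, actives on both sides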;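 further: Alexa488 bead fluorescence after subtracting the streptavidin-only scavenger bead signal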
SKN-1 inh – suppressors of acrylamide-induced Pgst-4::GFP reporter in worms, primary screen, SKN-1 inhibitor project, whole organism, uHTS, GFP/RFP fluorescence ratio, strain VP596; C. elegans VP596 Pgst-4::GFP/RFP ratio, 24 h; inhibition, % at 21.8 µM; hit rate 0.49% among 360,000;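 active means interference check ratio from 0.5 to 1.5 plus GFP to RFP signal ratio inhibition reaching or exceeding a fixed threshold, cut at about 30% in these data, passing the limit was not always enough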
MEKK2wt confirm – modulators of MEK5 binding to wildtype MEKK2, confirmation, biochemical, single concentration, multiplex bead flow cytometry; shares compounds with MEKK3 PB1 HTS; Alexa488-MEK5 binding to MEKK2 WT; actives lie on both sides; binding response (% of control), % at 10 µM; hit rate 2.4% among 5,900; AID 1892, 2009; in the data active means binding response below about 16% or above about 210%; inactive means in between
MEKK2mut confirm – mutant MEKK2 PB1-MEK5 binding signal retest – biochemical, single concentration, multiplex bead flow cytometry, confirmation; AID 1893, 2009; shares compounds with MEKK3 PB1 HTS; Alexa488-MEK5 binding to MEKK2 mutant; hit rate 2% among 5,900; percent response, % at 10 µM; in the data active means percent response mostly above about 71%, no sharp cut-off; inactive means mostly below about 38%;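 further: higher means compound restores mutant binding toward wildtype level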
MEKK3 confirm – MEKK3 wild-type PB1 binding to MEK5, inhibitors, confirmation, biochemical, bead multiplex flow cytometry, single concentration, wildtype. shares compounds with MEKK3 PB1 HTS. Alexa488-MEK5 binding to MEKK3; active compounds read low. binding response (% of control), % at 10 µM. hit rate 1.8% among 5,900;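 active means binding response below 72% of control, or above a set upper limit, though filed actives all read lower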;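 further: lower values mean stronger disruption of MEK5 binding to MEKK3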
Of the large screens only hits and unclear results are named; the others gave an inactive call (follow-up assays come after a bar, where shown); [ ] = dose if it differs, or a comment. Only some compounds are listed: those with a hit (about 3.2% of all), similar ones and a draw of the others.

O=C(c1ccc(-c2ccccc2)cc1)C1CCCN(Cc2ccncc2)C1 (stereo not drawn)	none
CC(C)N(C)c1ncnc2c1ncn2[C@H]1CN(Cc2ccc3c(c2)OCO3)C[C@@H](CO)O1	none (no result: MEKK2wt PB1 HTS, MEKK2 mut-MEK5, MEKK3 PB1 HTS)
COc1ccc(-c2nsc3c(N4CCCCC4)ncnc23)cc1	none
Clc1ccc(CO/N=C2\CCCc3nonc32)cc1	MEKK3 PB1 HTS 145 | MEKK2wt confirm inactive | MEKK2mut confirm inactive | MEKK3 confirm inactive
Cc1ccccc1OCCNC(=O)CNC(=O)c1ccccc1O	MEKK3 PB1 HTS 79[inhibitor] | MEKK2wt confirm inactive | MEKK2mut confirm inactive | MEKK3 confirm inactive
CCN(CC)S(=O)(=O)c1ccc(NC(=O)c2cccc3c2C(=O)N(CCOC)C3)cc1	MEKK3 PB1 HTS 132 | MEKK2wt confirm inactive | MEKK2mut confirm inactive | MEKK3 confirm inactive
CN1CCN(CCCNC(=O)c2cc3c(-c4ccc(Cl)cc4)nn(C)c3s2)CC1	MEKK2wt PB1 HTS 180 | MEKK2wt confirm inactive | MEKK2mut confirm inactive | MEKK3 confirm inactive
OC(CN1CCCC1)Cn1ccc2ccccc21 (stereo not drawn)	MEKK2wt PB1 HTS 146, MEKK2 mut-MEK5 31 | MEKK2wt confirm inactive | MEKK2mut confirm inactive | MEKK3 confirm inactive
Cc1cc(Cl)ccc1NNC(=O)c1cccs1	none
O=C(c1ccccc1)c1c2c(cc3sc4ccccc4[n+]13)-c1cccc3cccc-2c13	MEKK2wt PB1 HTS 60[inhibitor] | MEKK2wt confirm inactive | MEKK2mut confirm inactive | MEKK3 confirm inactive
COc1ccc(CCNC(=O)c2cc3ccc(Cl)cc3nc2N)cc1	none (no result: MEKK2wt PB1 HTS, MEKK2 mut-MEK5, MEKK3 PB1 HTS)
CCCCN(C(=O)c1ccccc1OCc1ccc(F)cc1)c1c(N)n(CC(C)C)c(=O)[nH]c1=O	none
CC(NC(=O)c1ccc(S(=O)(=O)NCc2ccco2)cc1)c1ccc(F)cc1 (stereo not drawn)	none (no result: MEKK2wt PB1 HTS, MEKK2 mut-MEK5, MEKK3 PB1 HTS)
CCCCC1=CC2=C(c3ccco3)C(=O)C(C)(OC(=O)c3ccc(OC)cc3)C(=O)C2=CN1C(CO)CO (stereo not drawn)	MEKK2wt PB1 HTS 144 | MEKK2wt confirm inactive | MEKK2mut confirm inactive | MEKK3 confirm inactive
CCC(=O)N[C@@H]1CC(C(C)(C)NC(=O)CC)CC=C1C (stereo partly drawn)	MEKK2wt PB1 HTS 1.0[inhibitor], MEKK3 PB1 HTS 2.0[inhibitor] | MEKK2wt confirm inactive | MEKK2mut confirm inactive | MEKK3 confirm inactive
Cc1ccc(S(=O)(=O)N2C3CCCCC3O[C@H]2CC(=O)c2cccc3ccccc23)cc1 (stereo partly drawn)	none (no result: MEKK2wt PB1 HTS, MEKK2 mut-MEK5, MEKK3 PB1 HTS)
Cc1ccc(Cl)cc1NC(C#N)c1ccccc1 (stereo not drawn)	MEKK3 PB1 HTS 129 | MEKK2wt confirm inactive | MEKK2mut confirm inactive | MEKK3 confirm inactive
O=C(CN1CCN(C(=O)c2cccs2)CC1)NC1CCCCC1	MEKK3 PB1 HTS 81.0[inhibitor] | MEKK2wt confirm inactive | MEKK2mut confirm inactive | MEKK3 confirm inactive
CCN1CCN(c2cc(-c3ccccc3)nc3cc(-c4cccc(F)c4)nn23)CC1	MEKK2wt PB1 HTS 146, MEKK2 mut-MEK5 49, MEKK3 PB1 HTS 122 | MEKK2wt confirm inactive | MEKK2mut confirm inactive | MEKK3 confirm inactive
COc1ccc(S(=O)(=O)N(C)C[C@H]2Oc3ccc(NS(=O)(=O)c4cn(C)cn4)cc3C(=O)N([C@H](C)CO)C[C@@H]2C)cc1	none (no result: MEKK2wt PB1 HTS, MEKK2 mut-MEK5, MEKK3 PB1 HTS)
Cc1nn(Cc2cccc(C(=O)Nn3cc([N+](=O)[O-])cn3)c2)c(C)c1[N+](=O)[O-]	MEKK3 PB1 HTS 128 | MEKK2wt confirm inactive | MEKK2mut confirm inactive | MEKK3 confirm inactive
Cc1ccc(S(=O)(=O)N2C[C@H]3C(=O)C[C@@H](c4ccccc4)N(S(=O)(=O)c4ccccc4[N+](=O)[O-])[C@H]3C[C@H]2c2ccccc2)cc1	none (no result: MEKK2wt PB1 HTS, MEKK2 mut-MEK5, MEKK3 PB1 HTS)
COc1cccc(C(c2sc3ncnn3c2O)N2CCc3ccccc3C2)c1 (stereo not drawn)	none
CCOc1ccccc1Oc1coc2cc(OCC(=O)O)ccc2c1=O	none
COc1ccc(-c2cc(C(F)(F)F)nc(N3CCOCC3)n2)cc1	none
O=C(Nc1ccccc1Cl)c1cc(C2CCCCN2C(=O)CCCc2ccccc2)on1 (stereo not drawn)	none (no result: MEKK2wt PB1 HTS, MEKK2 mut-MEK5, MEKK3 PB1 HTS)
O=C(NCCc1c[nH]c2ccccc12)/C(=C\c1cccs1)NC(=O)c1ccccc1	MEKK3 PB1 HTS 41[inhibitor] | MEKK2wt confirm inactive | MEKK2mut confirm inactive | MEKK3 confirm inactive
Cc1cc(C(=O)COc2ccc3ccc(=O)oc3c2)c(C)n1Cc1cccs1	MEKK3 PB1 HTS 142.0 | MEKK2wt confirm inactive | MEKK2mut confirm inactive | MEKK3 confirm inactive
CC(C)N1CCCC(C)(C(=O)Nc2nccc3ccccc23)C1 (stereo not drawn)	none (no result: MEKK2wt PB1 HTS, MEKK2 mut-MEK5, MEKK3 PB1 HTS)
COC(=O)C1(CCSC)NC(c2ccco2)C2C(=O)N(C)C(=O)C21 (stereo not drawn)	MEKK2wt PB1 HTS 1.0[inhibitor], MEKK3 PB1 HTS 2.0[inhibitor] | MEKK2wt confirm inactive | MEKK2mut confirm inactive | MEKK3 confirm inactive
NNC(=O)[C@@H]1C[C@@H]1c1ccccc1	MEKK3 PB1 HTS 153 | MEKK2wt confirm inactive | MEKK2mut confirm inactive | MEKK3 confirm inactive
COc1ccc(NC(=O)CN(C)C(=O)CSc2nc3ccccc3s2)cc1	none (no result: MEKK2wt PB1 HTS, MEKK2 mut-MEK5, MEKK3 PB1 HTS)
O=C(Nc1ccc(OCC(=O)N2CCC(Cc3ccccc3)CC2)cc1)c1ccco1	MEKK3 PB1 HTS 67[inhibitor] | MEKK2wt confirm inactive | MEKK2mut confirm inactive | MEKK3 confirm inactive
COc1ccc(CNC(=O)C2CCN(S(=O)(=O)c3ccc4c(c3)C(C)(C)C(=O)N4C)CC2)cc1	none

Bioassay records from PubChem BioAssay.
